Source: PubChem (The Scripps Research Institute Molecular Screening Center)
MITF primary: human MITF inhibition, primary screen; O75030; AlphaScreen MITF homodimerization, bead proximity signal; inhibition, % at 2.6 µM; hit rate 0.91% among 650,000; AID 1259374; in the data active = inhibition above about 50%;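 also: 0% = vehicle wells with protein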
Target sequence (O75030 whole entry, looked up): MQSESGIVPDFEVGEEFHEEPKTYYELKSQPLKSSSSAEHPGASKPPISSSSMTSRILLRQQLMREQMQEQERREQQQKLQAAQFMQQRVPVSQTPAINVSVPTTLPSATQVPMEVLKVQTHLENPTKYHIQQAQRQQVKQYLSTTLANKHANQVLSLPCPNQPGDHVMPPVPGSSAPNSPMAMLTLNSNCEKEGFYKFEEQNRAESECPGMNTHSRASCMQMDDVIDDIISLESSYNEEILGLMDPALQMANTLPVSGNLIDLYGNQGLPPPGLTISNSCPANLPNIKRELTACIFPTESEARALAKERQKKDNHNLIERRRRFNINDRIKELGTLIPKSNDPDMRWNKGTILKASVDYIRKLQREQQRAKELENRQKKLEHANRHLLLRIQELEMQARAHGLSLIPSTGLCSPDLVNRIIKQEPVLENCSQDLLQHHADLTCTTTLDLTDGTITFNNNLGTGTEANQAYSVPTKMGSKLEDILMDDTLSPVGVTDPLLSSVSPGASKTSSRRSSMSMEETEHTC
TEAD-YAP inh: TEAD-YAP interaction inhibition; hit rate 1.4% among 640,000; HEK-TIYL cells, TEAD-Gal4/YAP UAS-luciferase luminescence; inhibition, % at 9.12 µM; AID 1259422; in the data active = inhibition above about 32%;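 also: 0% = median of test compound wells and 100% = reference inhibitor wells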
FBW7 act: human FBW7 E3 ligase activation, primary screen | normalized activity (activation), % at 26.1 µM | hit rate 0.13% among 650,000 | AID 1259310 | Q969H0 | AlphaScreen FBW7–phospho-cyclin E peptide binding, activator screen; in the data active = normalized activity above about 1.9%;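 also: purified mutant Fbw7 with reduced substrate affinity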
GPR151 ag: human GPR151 activation. PathHunter beta-arrestin GPR151 cells, luminescence. activation, % at 11.2 µM. Q8TDV0. hit rate 1% among 650,000. AID 1508602; in the data active = activation above about 4.9%;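 also: 0% = median of compound wells and 100% = cells with positive control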
GPR151 confirm: human GPR151 activation, confirmation screen; 6,700 tested, under 10 active; shares compounds with GPR151 ag; GPR151 PathHunter beta-arrestin cells, luminescence, 90 min; % of EA-reagent control over plate median; activation, % at 11.2 µM;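 active = mean percent activation across replicates above the confirmation screen cutoff of 4.91%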
GPR119 ag: counter-screen for GPR151 activators: effect on human GPR119; GPR119 PathHunter beta-arrestin cells, luminescence, 90 min; 0 = compound-well median, 100 = enzyme-acceptor control; hit rate 0.3% among 6,700; shares compounds with GPR151 ag; activation, % at 11.2 µM;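 active = mean percent activation in the counterscreen above 29.09%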;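 also: counterscreen on off-target GPR119 to flag nonselective hits from the GPR151 activator screen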
Starred values were filed as active, the others as inactive; · = no result given. Compounds with a hit are over-represented: about 3.5% of the library has one in this group of screens.

SMILES | MITF primary | TEAD-YAP inh | FBW7 act | GPR151 ag | GPR151 confirm | GPR119 ag
COCCNC(=O)c1cccc(OC2CCN(Cc3cnc(SC)nc3)CC2)c1 | 12 | 3 | 0 | 7.9* | 0 | 2
CN(CCNC(=O)C(=O)Nc1ccc2nc3n(c(=O)c2c1)CCCCC3)C1CCCCC1 | 17 | -12 | 0 | 0 | · | ·
Cc1sc2nc(C3CC3)nc(SCC(N)=O)c2c1C | 6 | 7 | 0 | 6.8* | 0 | 2
CC(=O)N1c2ccc(S(=O)(=O)N3CCCC3C(=O)Nc3cccc(C)n3)cc2CC1C (stereo not drawn) | 6 | 7 | 0 | 1 | · | ·
CNC(=O)c1cc2c(=O)n3cccc(C)c3nc2n(C)c1=N | 18 | 13 | 1 | -2 | · | ·
NC(=O)c1ccc(N=C2C(=O)Nc3ccccc32)cc1 | 5 | 1 | 0 | 0 | · | ·
COc1ccccc1NC(=O)CSc1nnc(C(C)NC(=O)c2ccccc2)n1C (stereo not drawn) | 7 | -2 | 0 | 0 | · | ·
Clc1ccc(Sc2ncnc3sc4c(c23)CCCC4)cc1 | -1 | -5 | 0 | 15* | 0 | -11
CC1=C(C(=O)N(C)C)C(c2ccccc2)NC(=S)N1 (stereo not drawn) | 7 | 12 | 0 | -1 | · | ·
CC(=O)c1nn(-c2ccc(Cl)cc2)nc1Nc1cnc2ccccc2c1 | 9 | -40 | 1 | 0 | · | ·
CC1=C(C(=O)NCCc2ccc(S(N)(=O)=O)cc2)C2(CCCCC2)OC1=O | -8 | -3 | 0 | 1 | · | ·
COC(=O)C[n+]1csc2ccccc21 | 14 | 6 | -1 | 7.8* | 0 | 5
Cc1cc(C)n2nc(C(=O)N/N=C/c3ccccc3)nc2n1 | -1 | -4 | 0 | 10* | -1 | -8
Cc1ccc(-n2c(SCc3cccc([N+](=O)[O-])c3)nc3[nH]ncc3c2=O)cc1Cl | -4 | 16 | 0 | 4.9* | 0 | -3
Clc1ccc(Nc2c(-c3ccc(N4CCOCC4)cc3)nc3cnccn23)cc1 | 3 | -7 | 1 | -1 | · | ·
COc1cc(/C=C2\SC(NC(C)=O)=NC2=O)cc(Br)c1OC(C)=O | 11 | 4 | 0 | 7.4* | 1 | -7
COc1ccc(N(C(=O)Cc2cccs2)C(C(=O)NC2CCCC2)c2ccncc2)cc1 (stereo not drawn) | -1 | -28 | 0 | 1 | · | ·
COC1CCN(c2nc3nonc3nc2NCc2cccs2)CC1 | 6 | -27 | 0 | 8.8* | 1 | 2
Cc1ccc(/C(N)=N/OC(=O)COc2ccc(Br)cc2)cc1 | 1 | -4 | 0 | 8.5* | 0 | 7
Cc1c(C(=O)O)[nH]c2c1C(=O)CC(c1ccccc1Cl)C2 (stereo not drawn) | -6 | -2 | 0 | -2 | · | ·
Cc1cc(C)c(OCCOCCN2CCNCC2)c(C)c1 | 10 | -1 | 0 | -1 | · | ·
Cc1cc(NC(=O)c2cccc([N+](=O)[O-])c2)no1 | 30 | 5 | 1 | -1 | · | ·
CNc1ccccc1P(=O)(O)O | -3 | 4 | 0 | 6.3* | 1 | -1
CCN1CCN(Cc2c(C(=O)N3CCN(C4CCCCC4)CC3)nc3ccccn23)CC1 | -6 | 0 | 0 | 0 | · | ·
Cn1c(=O)c(=O)n(C)c2cc(S(=O)(=O)CCC(=O)NCc3ccccc3)ccc21 | -18 | -10 | 1 | 6.1* | 0 | -4
SMILES | MITF primary | TEAD-YAP inh | FBW7 act | GPR151 ag | GPR151 confirm | GPR119 ag
COc1ccc(-c2cn3nc(N4CCCC(C(=O)O)C4)sc3n2)cc1 (stereo not drawn) | 42 | -4 | 0 | 0 | · | ·
CCN(CCO)c1cc(NC(C)C)c2c3c(onc13)-c1ccccc1C2=O | 24 | 12 | 0 | 7.1* | 1 | 13
COc1ccc(NC(=O)CCS(=O)(=O)c2ccc3c(c2)SCC(=O)N3)cc1OC | -4 | -4 | 0 | 1 | · | ·
O=C(CCN1N=C(c2ccccc2)CCC1=O)NCc1ccc2c(c1)OCO2 | -1 | 8 | 0 | 7.2* | 0 | -5
O=C(NCc1ccccc1)c1noc2c1COc1ccccc1-2 | -4 | -8 | 0 | 1 | · | ·
CCOC(=O)c1ccoc1CN1CCN(c2cccc(C)c2C)CC1 | 6 | 2 | 0 | 0 | · | ·
COc1cc(C#N)ccc1OCC(=O)N(C)Cc1ccc(F)cc1 | -15 | -11 | 0 | 8.0* | 1 | -8
Cc1ccc(-n2c(-c3ccc4[nH]c(C)c(C)c4c3)n[nH]c2=S)cc1 | 8 | -27 | 0 | 5.5* | 1 | -4
COc1cccc(CNC(=O)C(NS(=O)(=O)c2cccc3nsnc23)C(C)C)c1 (stereo not drawn) | 1 | 4 | 0 | 7.1* | 0 | 1
CCOC(=O)COc1cccc(/C=C2\Oc3cc(OC)ccc3C2=O)c1 | 5 | -1 | 0 | 0 | · | ·
CCn1c(O)c(C2=c3ccccc3=NC2=O)c2cc([N+](=O)[O-])ccc21 | 5 | 11 | 0 | 3 | · | ·
CC1(C)CC(=O)C=C(NNC(=O)Cc2ccccc2)C1 | 4 | -2 | 1 | -1 | · | ·
CC1=C(C(=O)N2CCOCC2)C(c2c(F)cccc2Cl)NC(=O)N1 (stereo not drawn) | 10 | 5 | 0 | -1 | · | ·
O=C1CN(c2ccccc2)C(=O)C1C(=O)NCc1ccco1 (stereo not drawn) | -5 | -28 | 0 | -1 | · | ·
COC(=O)c1c(C)nn(-c2ccccc2)c1NC(=O)c1cccc(Cl)c1 | 6 | -7 | 0 | 5 | · | ·
CCOc1ccccc1NC(=O)CCc1nnc2ccc(N3CCCC3)nn12 | 6 | 7 | 0 | 6.7* | 0 | 1
Cc1ccc(-n2cnnn2)c(S(=O)(=O)N2CCOCC2)c1 | 1 | 6 | 0 | 5.4* | 0 | 6
CCC(Sc1nnc2c(n1)[nH]c1ccc(S(=O)(=O)N(CC)CC)cc12)C(=O)NC1CCCC1 (stereo not drawn) | -8 | 5 | 0 | 0 | · | ·
COc1ccc(S(=O)(=O)NNC(=S)NCC2CCCO2)c(OC)c1 (stereo not drawn) | 1 | -1 | 0 | 5.0* | -1 | -10
CC(C)c1ccc(CN(C(=O)c2cc3ccccc3oc2=O)C2CCS(=O)(=O)C2)cc1 (stereo not drawn) | 4 | -13 | 0 | 5.6* | 0 | 4
CCOC(=O)C1(CC2CCCCO2)CCN(CCCSC)CC1 (stereo not drawn) | 0 | -2 | 0 | 6.6* | 0 | -9
CN(C)c1ccc(NC2=CC(=O)N(Cc3ccco3)C2=O)cc1 | 37 | -1 | 0 | 5.1* | 0 | -9
